Compounds with a hit are over-represented: about 4.2% of the library has one in this group of screens.
GDH-TPI inh = GDH-TPI coupled enzyme inhibition counter-screen | AID 588335 | inhibition, % at 4.8 µM | GDH-TPI coupled enzyme counterscreen, NADH absorbance | actives 1.2% (n = 360,000);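 further: 0% = DMSO wells and 100% = wells lacking the enzyme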
Mtb FBA inh = inhibitors of M. tuberculosis fructose-bisphosphate aldolase; P9WQA3; purified M. tuberculosis FBA, fluorescence read-out; inhibition, % at 1 µM; actives 2.3% (n = 360,000); in the data active means inhibition above about 27%;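 further: 0% = vehicle and 100% = reference inhibitor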
Target sequence (P9WQA3 whole entry, looked up): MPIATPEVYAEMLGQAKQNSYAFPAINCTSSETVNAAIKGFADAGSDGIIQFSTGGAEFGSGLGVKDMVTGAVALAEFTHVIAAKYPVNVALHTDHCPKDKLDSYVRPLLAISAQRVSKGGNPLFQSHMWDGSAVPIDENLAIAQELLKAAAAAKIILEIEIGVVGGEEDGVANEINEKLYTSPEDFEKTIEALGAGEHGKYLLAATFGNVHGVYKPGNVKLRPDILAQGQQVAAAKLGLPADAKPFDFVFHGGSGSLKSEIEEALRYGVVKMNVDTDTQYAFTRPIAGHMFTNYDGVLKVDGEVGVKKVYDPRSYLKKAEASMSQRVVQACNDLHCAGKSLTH
CCHF vOTU inh-1 = CCHFV vOTU protease inhibition | Pep-AMC fluorescence | inhibition, % at 11.5 µM | actives 0.55% (n = 370,000); further: 0% = vehicle wells with enzyme and 100% = no enzyme wells
RecA intein inh = blocks M. tuberculosis RecA intein splicing; AID 2221; inhibition, % (test concentration not listed); cell-free RecA intein splicing, fluorescence; actives 0.75% (n = 290,000); P9WHJ3; in the data active means inhibition above about 30%;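 further: 0% = vehicle wells and 100% = reference inhibitor control wells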
Mtb betalactam = beta-lactam sensitization of Mtb H37Rv. M. tuberculosis H37Rv growth with meropenem, percent inhibition. inhibition, % at 25 µM. AID 434955. actives 0.27% (n = 330,000); call rule not given here;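 further: growth measured after seven days incubation then overnight dye step; 0% = bacteria only wells and 100% = bacteria with antibiotic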
CCHF vOTU inh-2 = CCHFV vOTU protease inhibition, confirmation | shares compounds with CCHF vOTU inh-1 | Recombinant CCHFV vOTU, Pep-AMC fluorescence | inhibition, % at 11.5 µM | actives 17% (n = 1,900)
* hit, by the source's call; nt = not tested or not shown. Unless noted, no stated cut-off is given here; in the data, active means inhibition above about 30%; inactive means the rest.

SMILES | GDH-TPI inh | Mtb FBA inh | CCHF vOTU inh-1 | RecA intein inh | Mtb betalactam | CCHF vOTU inh-2
Cc1ccc(SCC(=O)OCC(=O)NC2CCCCCCC2)cc1 | 7.9 | -2.0 | 29.8* | -2.6 | 2.8 | 4.2
Cc1ccc(C2CCC3(CCC(=O)N3CCOC(=O)Nc3ccc(Br)cc3)CC2)cc1 (stereo unspecified) | nt | nt | 13.3 | nt | nt | nt
COC(COC(N)=O)C1=C(N2CC2)C(=O)C(C)=C(N2CC2)C1=O (stereo unspecified) | 15.5 | 0.4 | 31.7* | nt | nt | 12.9
CC1(C)Cc2c(c(-c3ccco3)nc3sc4c(NCC5CCCO5)ncnc4c23)CO1 (stereo unspecified) | 26.0 | 14.4 | -7.4 | -0.7 | 18.2 | nt
CCCCn1c(C)cc(/C=C(\C#N)C(=O)O)c1C | 26.7 | 2.6 | 6.3 | 0.9 | 2.9 | nt
COc1ccc(NC(=O)COc2cc(C)cc(C)c2)cc1S(=O)(=O)N1CCCCC1 | 2.1 | 2.8 | 29.6* | 0.5 | -13.9 | -16.1
O=C1c2ccccc2C(=O)c2[nH]c(=O)[nH]c21 | 1.9 | -1.2 | 79.3* | -1.6 | 99.8 | 75.1*
COC(=O)[C@]12C[C@H](CC(=O)NCCC(C)C)C(=O)N(CCc3ccc(OC)c(OC)c3)C1=C[C@H](COCc1ccccc1)O[C@@H]2C | nt | nt | -1.7 | nt | nt | nt
Cc1c(C)c2ccc(OCC(=O)c3ccccc3)cc2oc1=O | 18.4 | 2.0 | -7.3 | 0.1 | -7.8 | nt
CCCCCCCCN1C(=O)[C@@H](CC(=O)NCCc2ccccc2OC)C[C@@]2(C(=O)OC)C1=C[C@H](C(C)C)O[C@@H]2C1CC1 | nt | nt | 35.1* | nt | nt | 16.3
COC(=O)[C@H](C(C)C)N1Cc2nnn(CC3CCCCC3)c2-c2ccccc2S1(=O)=O | nt | nt | 4.2 | nt | nt | nt
Cc1ccc(C(=O)CSc2nc(-c3ccccc3)ccc2C#N)cc1 | 3.1 | 0.8 | 10.5 | -8.0 | 2.9 | nt
CCCC[C@H]1C2CC(OC(=O)Nc3cccc(C(F)(F)F)c3)C(C2)[C@H]2CCCCN21 (stereo partly specified) | nt | nt | 0.6 | nt | nt | nt
O=C1CC(N2CCOCC2)=NN1c1ccc([N+](=O)[O-])cc1 | 17.1 | -8.3 | 104.1* | 1.9 | 67.5 | 2.4
Nc1[nH]c(C(=O)c2ccccc2)c(-c2ccccc2Cl)c1C(=O)NCCc1c[nH]c2ccccc12 | nt | nt | 19.3 | nt | nt | nt
COc1ccc(C(O)c2nc(-c3ccccc3C)cs2)cc1 (stereo unspecified) | 9.8 | -2.7 | 34.2* | nt | nt | 4.2
Cc1ccccc1-c1cc(=O)c2c(O)cccc2o1 | 2.3 | 4.3 | 34.9* | 8.0 | 20.8 | -1.7
O=C(COC(=O)CSc1ccc([N+](=O)[O-])cc1)NC1CCCCCCC1 | 15.7 | 2.6 | 11.1 | nt | -2.2 | nt
Cc1[nH]cnc1CN1CCc2c(c3ccccc3n2C)C1=O | 14.0 | 3.6 | 71.9* | -2.2 | 1.8 | 24.5
C[C@@H]1ON(C)[C@H]2C[C@H]3c4[nH]c5c(-c6ccc(F)cc6)cccc5c4CCN3C(=O)[C@@H]12 | nt | nt | -3.6 | nt | nt | nt
COc1cc(C=C2C(=O)C=CC2=O)ccc1O | nt | nt | 41.4* | nt | nt | -11.5
CCOc1ccc(N=Nc2c(=O)[nH]n3c(=O)cc(C)[nH]c23)cc1 | 13.3 | -40.5 | 35.6* | 4.3 | 8.6 | 10.4
O=C(NC1CCCCC1)C(c1ccnc2ccccc12)n1c(=O)c(-c2ccco2)nc2ccccc21 (stereo unspecified) | nt | nt | 32.9* | nt | nt | -33.0
COc1ccc(CCNC(=O)c2ccc3nc4cc(Cl)ccc4c(=O)n3c2)cc1OC | 5.2 | 11.2 | -22.3 | -11.5 | 2.4 | nt
CCn1c(SCC(=O)Nc2ccccc2-c2ccccc2)nnc1-c1ccc(C)cc1 | nt | nt | 0.3 | nt | nt | nt
SMILES | GDH-TPI inh | Mtb FBA inh | CCHF vOTU inh-1 | RecA intein inh | Mtb betalactam | CCHF vOTU inh-2
CC(CC(=O)OCC(=O)NCc1ccc(Cl)cc1)c1ccccc1 (stereo unspecified) | -9.7 | 1.9 | 32.5* | nt | -8.4 | -10.4
CCCCNC(=O)c1cccc(S(=O)(=O)N2CC3(C)CC2CC(C)(C)C3)c1 (stereo unspecified) | 1.9 | 0.1 | 30.8* | nt | -2.8 | 14.0
CCCCCCCCN1C(=O)[C@H](CC(=O)N2CCCC2)C[C@@]2(C(=O)OCC)CCCC=C12 | nt | nt | 34.4* | nt | nt | 20.4
CCOc1ccc(C=NNC(=O)c2cc(-c3ccc(Cl)cc3)n[nH]2)cc1 | nt | nt | 1.2 | nt | nt | nt
O=C1C=CN(Cc2ccccc2)CC1 | 25.0 | 3.3 | 5.4 | -5.0 | -3.0 | nt
COc1ccc(C=NNC(=O)c2ccncc2)cc1 | nt | nt | 4.0 | nt | nt | nt
FC(F)(F)Oc1ccc(Cn2ccc3ccc(-c4ccc5ccn(Cc6ccccc6)c5c4)cc32)cc1 | nt | nt | 20.9 | nt | nt | nt
CC(C)Nc1nc(Cl)nc(N(C#N)CN2C(=O)c3ccccc3S2(=O)=O)n1 | 2.6 | -0.8 | 8.5 | 23.3 | 0.8 | nt
COC(=O)[C@]12C[C@H](CC(=O)N3CCCCC3)C(=O)N(Cc3ccc(Cl)cc3Cl)C1=C[C@H](C1CCCC1)O[C@@H]2C | nt | nt | 9.8 | nt | nt | nt

High-throughput results as filed in PubChem BioAssay.
